The values below come from PubChem BioAssay (NCI).

Compounds without any hit were thinned out: in the full panel of roughly 83,000, 20% have a hit.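 Compound tested at a single concentration for 48 hours in 96-well plates; a percent growth value below 10 was scored as active.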 Unmarked numbers belong to inactive results. Active and inactive are the calls of the source.

The test system of the assay is HL-60(TB) leukemia. The assay can be described thus: NCI-60 one-dose screen, 48 h (100 = growth as untreated, 0 = no growth, -100 = all killed). As to conditions: 10 µM unless noted.
With `CCN(CC)CCN1C(=O)c2cccc3c(-c4ccc5c(c4)ncn5C4CCCCC4)ccc(c23)C1=O`, the growth was -15.2% (active). For `CN(C)c1nc(-c2ccco2)n2nc(-c3ccc(Cl)cc3)cc2n1` the value was 90.8%; for `Cc1cc(C)c2c(c1)N(C)c1ncnc(-n3c(C)nc4cc(C)ccc43)c1CC2C` (stereo not given), 1.64% (active); for `Cc1ccc(/C=C2/C(=O)Nc3cc(Cl)c(-c4csc(N)n4)cc32)cc1`, 22.2%. For `COC(=O)c1c(C)c2n(c1C)C(=O)C(c1ccccc1)=C2` the value was 67%; for `C=C1C(=O)C2CCN1CC2`, 97.4%. Take `Cc1cccc(C)c1NC(=O)Nc1ccccc1`: the growth was 104%.

On to `Cc1ccc(C(=O)/C(=C\c2ccc([N+](=O)[O-])cc2)S(=O)Cc2ccc(Cl)cc2)cc1` (stereo not given), for which the growth is 33.9%. For `Cc1ccc(C2=NN3C(C2)c2cc(Br)ccc2OC32CCN(Cc3ccccc3)CC2)o1` (stereo not given) the value was 90.4%; for `COc1cc(C(=O)/C=C/c2c(-c3cccs3)nc3sccn23)cc(OC)c1OC`, 1.04% (active). With `C=CCn1c(SCC(=O)Nc2ccc(C(=O)/C=C/c3cc(OC)c(OC)c(OC)c3)cc2)nnc1-c1cc(-c2ccc(Cl)cc2)nc2ccccc12` the figure was 98.7%; with `CCN1C(=O)N(CC)C2C1NN=c1s/c(=C\c3ccc(C(F)(F)F)cc3)c(=O)n12` (stereo not given), -49.2% (active). For the compound `Oc1ccccc1/C=N\NC(=S)Nc1ccc(F)cc1`, the growth is -10.3% (active). With `COc1ccc2[nH]c(O)c(/C=c3/cc4c(c(-c5ccc(F)c(OC)c5)n3)=Nc3ccccc3-4)c2c1` the figure was 47%; with `COc1cc(C(=O)/C=C/c2c(-c3cccs3)nc3ccccn23)cc(OC)c1OC`, -14.2% (active); with `Cc1nn(-c2ccccc2)c2c1N=c1s/c(=C\c3cn(-c4ccccc4)nc3-c3ccc(Cl)cc3)c(=O)n1C(C)N2` (stereo not given), 78.5%. For `COc1ccc2nc3cc(Cl)ccc3c(N3CCN(c4nccc(NCc5ccccc5)n4)CC3)c2c1` the value was 61.7%; for `O=C1CN2CCC1C/C2=C\c1ccnc2c(Cl)cccc12` (stereo not given), 91.8%. With `COc1cc(NCC(O)CN(CC(C)C)CC(C)C)c2nc(C)ccc2c1` (stereo not given) the figure was 81.2%. In the case of `Cc1cc(Nc2ccc3c(c2)OCO3)c2cc3c(cc2n1)OCO3`, the growth was -11.9% (active).

Regarding `O=C1NN(C(=O)c2ccc(Cl)cc2)C(c2ccccc2)=N/C1=C\c1cn(-c2ccccc2)nc1-c1ccccc1`, the growth was 94.5%. With `COc1ccc(CNC(=O)c2c(C)n([O-])c3ccc(OC)cc3[n+]2=O)cc1` the figure was 92.5%; with `CCOC(=O)c1cnc2ccc(Br)cc2c1Nc1cccc(S(=O)(=O)NC)c1`, 119%. With `O=C(CN1C=NC2C(N3CCOCC3)=NC=NC21)c1ccc(Br)cc1` (stereo not given) the figure was 102%; with `Cn1nc(CC#N)c2c(=N)n(N)cnc21`, 84.4%; with `CCN(CC)CCCC(C)Nc1cnc(C(=O)Nc2ccc(Cl)c3cccnc23)cn1` (stereo not given), -63.3% (active).

In the case of `Clc1ccc(-c2cn3ccsc3n2)c(Cl)c1Cl`, the growth is 85.7%.

In the case of `Cc1cnc(/C=N\NC(N)=S)c2cccc(N)c12`, the growth is -29.7% (active).

For `COc1cc(F)c(/C=C/c2cc(/C=C/c3cc(OC)c(OC)cc3F)n(-c3cc(F)cc(F)c3)n2)cc1OC`, the growth was 87.6%. With `Nc1cc2nc3ccccc3sc-2cc1=O` the figure was 6.95% (active); with `C=CCCCCCCCCC(=O)[O][Sn]([CH2]CCC)([CH2]CCC)[CH2]CCC`, -15.1% (active). With `Cc1ccc(-c2nn(C)c(=O)c3noc(-c4ccc(C)cc4)c23)cc1` the figure was 29.3%; with `c1c(-c2cc(C3CC3)[nH]n2)n[nH]c1C1CC1`, 78.4%. As for `Cn1/c(=N\N=C\c2ccccc2OCCO)sc2ccccc21`, the growth is 92.5%.

As for `CC(=O)Cc1nsc(NC(=O)c2ccoc2COc2ccccc2)n1`, the growth is 98.5%. With `O=C(Nc1c(Cl)cc(Cl)cc1Cl)ON=C1CCCCC1` the figure was 101%; with `O=C(O)c1cn(C2CC2)c2cc(N3CCN(C(=O)/C=C/c4ccc(Cl)cc4)CC3)c(F)cc2c1=O`, 60.4%.

With `COc1cc2c(cc1OC)CC[N+](CCC[N+](C)(C)C)=C2`, the growth is 90.1%. With `O=C1Nc2ccccc2/C1=C/c1c[nH]c2ccccc12`, the growth was 102%. With `CC(=O)Nc1c(Cl)cc2c(c1Cl)Cc1ccccc1-2` the figure was 99.7%.
